Sampled rows, rich in hits. Any-hit rate of the full collection: about 31%.
CYP2C19 inh = inhibitors of human CYP2C19; P33261; CYP2C19 Supersomes, luciferin-H EGE luminescence, 30 min; inhibition, % at 5 µM; hit rate 21% among 96,000; AID 778;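 active means CYP2C19 inhibition above a set limit at 5 µM in the primary screen, cut at about 50% in these data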;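 further: plate controls were negative control wells for no effect and 2.5 mM tranylcypromine positive control for full effect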
Target sequence (P33261 whole entry, looked up): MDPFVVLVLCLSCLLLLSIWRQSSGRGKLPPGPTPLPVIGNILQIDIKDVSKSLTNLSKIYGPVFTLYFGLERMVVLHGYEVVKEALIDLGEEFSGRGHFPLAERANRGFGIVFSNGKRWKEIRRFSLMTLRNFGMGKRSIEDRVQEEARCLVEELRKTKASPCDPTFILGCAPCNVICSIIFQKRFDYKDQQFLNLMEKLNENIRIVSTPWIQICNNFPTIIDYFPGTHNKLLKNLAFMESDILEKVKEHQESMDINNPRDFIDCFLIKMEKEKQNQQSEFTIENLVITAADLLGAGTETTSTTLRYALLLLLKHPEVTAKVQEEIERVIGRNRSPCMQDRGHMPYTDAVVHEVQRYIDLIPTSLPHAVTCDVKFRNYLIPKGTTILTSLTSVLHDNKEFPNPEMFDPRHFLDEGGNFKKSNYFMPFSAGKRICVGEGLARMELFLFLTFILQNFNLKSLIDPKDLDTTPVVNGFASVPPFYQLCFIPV
CYP2C19 act = increases human CYP2C19 enzyme activity | P33261 | recombinant CYP2C19, luciferin-H EGE luminescence; hits give high values; 0 = fully inhibited enzyme, 1 = untreated enzyme | activation factor at 5 µM | 96,000 tested, under 10 active;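 active means activation factor of at least 2 at 5 µM in the primary screen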;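 further: 0 = wells with 2.5 mM tranylcypromine and 1 = vehicle-only wells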
CYP2C9 activ = CYP2C9 (human) activation; P11712; recombinant CYP2C9, luciferin-H conversion, luminescence; hits give high values; factor 1 = untreated enzyme, 0 = blocked; activation factor at 5 µM; hit rate 1.4% among 96,000; AID 1024;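 active means activation factor of 2 or more for CYP2C9 at a 5 µM dose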;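 further: 0 = sulfaphenazole-blocked wells and 1 = vehicle-only wells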
CYP2C9 inhib = inhibitors of human CYP2C9. P11712. CYP2C9 Supersomes, luciferin-H conversion, luminescence. inhibition, % at 5 µM. hit rate 20% among 96,000. AID 777;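 active means blocking of liver enzyme CYP2C9 beyond about 50% at 5 µM, limit read from the data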
Starred values were filed as active, the others as inactive.

SMILES	CYP2C19 inh	CYP2C19 act	CYP2C9 activ	CYP2C9 inhib
COc1ccc(Cn2c(SCc3ccc(C)cc3)nc3cc(OC)c(OC)cc3c2=N)cc1Cl	-4	1	0.3	69*
CCC(c1nnnn1Cc1ccco1)N(CCN1CCOCC1)Cc1cc2cc(C)ccc2[nH]c1=O (stereo not drawn)	20	0.8	0.8	15
COc1ccc(/C=N\NC(=O)C2=NNC(=O)C2C)cc1 (stereo not drawn)	4	1	1.1	-10
CCCCC1CC1C(=O)Nc1ncc2c(n1)CC(C)(C)CC2=O (stereo not drawn)	14	0.9	0.8	19
CCc1cccc2c(C=C(C#N)C#N)cn(CC(=O)N3CCCC3)c12	-8	1.1	1	-4
O=C(NCCCn1ccnc1)C1CC(c2cccc(Br)c2)=NO1 (stereo not drawn)	100*	0	0.2	85*
COc1cccc(NC(=O)c2nnn(Cc3ccc(Br)cc3F)c2N)c1	-22	1.2	0.9	11
Cc1ccc2c3c1C1(C(=O)N3C(C)(C)CC2C)C(C#N)=C(N)Oc2cc(O)ccc21 (stereo not drawn)	70*	0.3	0.1	89*
NC(=O)CSc1nc2sc(-c3ccccc3)cc2c(=O)n1N	-9	1.1	1.1	-7
CC1CCN(CC(O)COCCC23CC4CC(CC(C4)C2)C3)CC1 (stereo not drawn)	32	0.7	1.1	-7
Cc1cc(C)c[n+](CC(=O)c2cc3ccccc3oc2=O)c1	-4	1	1.1	-8
Cc1ccccc1NC(=O)c1c(O)c2cccc3c2n(c1=O)CCC3	1	1	0.9	6
N#Cc1nc(-c2cccs2)oc1NCC1CCCO1 (stereo not drawn)	55*	0.5	0.6	38
Cc1cccc(N2CCN(CC(=O)Nc3ccccc3[N+](=O)[O-])CC2)c1C	44	0.6	0.3	67*
COc1ccccc1NC1=NC(C)(C)N=C(N)N1	-6	1.1	1	-2
Cc1ccccc1N(CC(=O)N/N=C/c1ccc(F)cc1)C(=O)c1ccccc1	80*	0.2	0.1	95*
O=C(Nc1nccs1)c1ccccc1N=Cc1ccccc1	93*	0.1	0.2	80*
Cn1c(=O)oc2cc(S(=O)(=O)NC3CCCCCCC3)ccc21	41	0.6	1.1	-12
c1ccc(N2CCN(Cc3ccnc4ccccc34)CC2)cc1	64*	0.4	0.9	9
COc1cccc(-n2nnnc2SCC(=O)Nc2cccc(NC(C)=O)c2)c1	38	0.6	0.5	50*
CCCCCOC(=O)c1ccccc1C(=O)O	9	0.9	0.8	20
Cc1cccc2cc(CN(C(=O)c3cnccn3)C3CCCCC3)c(Cl)nc12	34	0.7	0.7	34
Cc1ccc2cc(C(c3nnnn3CC3CCCO3)N3CCc4ccccc4C3)c(=O)[nH]c2c1 (stereo not drawn)	42	0.6	0.3	71*
CCOC(=O)c1ccc(NC(=O)CCc2nc(-c3ccccc3)no2)cc1	6	0.9	0.5	50*
CCSc1nnc(-c2ccncc2)n1Cc1ccccc1	14	0.9	1.2	-21
SMILES	CYP2C19 inh	CYP2C19 act	CYP2C9 activ	CYP2C9 inhib
O=S(=O)(Cc1cc(Cl)nc(-c2ccccc2)n1)c1ccccc1	92*	0.1	1.4	-38
CC(NC(=O)OCc1ccccc1)C(=O)OCN1C(=O)c2ccccc2C1=O (stereo not drawn)	42	0.6	0.7	29
COc1ccc(C2=Nn3c(nnc3-c3ccc(OC)cc3)SC2)cc1	22	0.8	0.5	52*
Cc1cc(C)n2nc(C(=O)NCc3ccccc3)cc2n1	28	0.7	1.2	-20
C=CCn1c(SCC(=O)Nc2cc(C)on2)nc2sc(CC)cc2c1=O	5	0.9	0.3	72*
COC(=O)COc1ccc(S(=O)(=O)Nc2ccc3c(c2)OCO3)cc1	99*	0	0.1	93*
CC(OC(=O)c1nsc(Cl)c1Cl)C(=O)NCc1cccs1 (stereo not drawn)	20	0.8	0.7	34
O=C(COc1cccc2ccccc12)NNC(=O)c1cccs1	34	0.7	2.9*	-194
CCN(CC)S(=O)(=O)c1ccc2nnn(OCC(=O)Nc3cccc(C#N)c3)c2c1	94*	0.1	0	97*
COc1cc2c(O)c3c(c(-c4ccc5c(c4)OCO5)c2cc1OC)C(=O)OC3	19	0.8	0.3	68*
COc1ccc(S(=O)(=O)c2ccc(OC)c(OC)c2)cc1OC	79*	0.2	1.6	-63
CCOC(=O)C1=NN(C(=O)c2ccc(C)cc2)C(O)(c2ccc(Cl)cc2)C1 (stereo not drawn)	56*	0.4	0.7	34
CCOC(=O)c1c(N)sc2c1CCCC2	8	0.9	1.1	-5
Cc1cc(C)n2nc3nc(N4CCCCC4)nc(-c4ccco4)c3c2n1	11	0.9	1	3
O=C(Nc1ccc2c(c1)OCO2)C1CCCN1C(=O)OCc1ccccc1 (stereo not drawn)	99*	0	0.2	81*
Cc1ccc(NCc2nnc(SCC(=O)NCc3ccco3)n2CC2CCCO2)cc1Cl (stereo not drawn)	41	0.6	0.4	56*
CC1CN(c2oc(-c3ccco3)nc2S(=O)(=O)c2ccccc2)CC(C)O1 (stereo not drawn)	-10	1.1	1	0
c1cnc2ccc(C(c3nnnn3C3CCCCC3)N3CCN4CCCC4C3)cc2c1 (stereo not drawn)	-1	1	0.3	69*
Cc1ccc(NC(=S)NNC(=O)c2ccco2)cc1	9	0.9	1	0
COc1ccc(C)cc1S(=O)(=O)N1CCN(S(=O)(=O)c2cc(C)ccc2OC)CC1	75*	0.2	0.1	87*
OCCCc1nc2n(n1)C(c1ccccc1Cl)C=C(c1cccs1)N2 (stereo not drawn)	39	0.6	0.5	51*
CCCC(c1nnnn1C(C)(C)CC)N1CCN(C2CCCC2)CC1 (stereo not drawn)	60*	0.4	0.6	35
O=C(CCC(=O)c1cccs1)NCc1ccc(F)cc1	72*	0.3	1.7	-71
O=C(NC1CCCCCCC1)C1CCN(S(=O)(=O)N2CCC3(CC2)OCCO3)CC1	60*	0.4	0.5	52*
CCOc1ccc(NC(=O)C2CC(=O)N(C(C)C)C2)cc1 (stereo not drawn)	-6	1.1	1	-4
CNC(=S)N1CCN(c2ccccc2OC)CC1	26	0.7	0.8	23
O=C(Cn1nnc(-c2ccc(Cl)cc2)n1)NC1CC2CCC1C2 (stereo not drawn)	38	0.6	0.7	30
Cc1cccc(Oc2nc(-c3cccc([N+](=O)[O-])c3)nc3ccccc23)c1C	-2	1	0.9	11
c1ccc(-c2nnc(CSc3nncs3)o2)cc1	32	0.7	1	4
Cc1[nH]n(CCC#N)c(=O)c1CC(=O)N1CCN(c2ccccc2)CC1	-14	1.1	1.3	-26
